Out of some 310,000 compounds screened, about 14,000 (4.5%) showed an effect of 50% or more. The effect is printed as a negative number. Only a selection was taken, and strong results are over-represented in it overall.
target: human ether-à-go-go-related gene (hERG) potassium channel (human, UniProt Q12809); test: primary screen, population patch clamp on CHO cells stably expressing hERG; higher = less effect of the substance
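Also: peak tail current of the secondary pulse compared with the same well before compound.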

human ether-à-go-go-related gene (hERG) potassium channel, sequence (Q12809 whole entry, looked up): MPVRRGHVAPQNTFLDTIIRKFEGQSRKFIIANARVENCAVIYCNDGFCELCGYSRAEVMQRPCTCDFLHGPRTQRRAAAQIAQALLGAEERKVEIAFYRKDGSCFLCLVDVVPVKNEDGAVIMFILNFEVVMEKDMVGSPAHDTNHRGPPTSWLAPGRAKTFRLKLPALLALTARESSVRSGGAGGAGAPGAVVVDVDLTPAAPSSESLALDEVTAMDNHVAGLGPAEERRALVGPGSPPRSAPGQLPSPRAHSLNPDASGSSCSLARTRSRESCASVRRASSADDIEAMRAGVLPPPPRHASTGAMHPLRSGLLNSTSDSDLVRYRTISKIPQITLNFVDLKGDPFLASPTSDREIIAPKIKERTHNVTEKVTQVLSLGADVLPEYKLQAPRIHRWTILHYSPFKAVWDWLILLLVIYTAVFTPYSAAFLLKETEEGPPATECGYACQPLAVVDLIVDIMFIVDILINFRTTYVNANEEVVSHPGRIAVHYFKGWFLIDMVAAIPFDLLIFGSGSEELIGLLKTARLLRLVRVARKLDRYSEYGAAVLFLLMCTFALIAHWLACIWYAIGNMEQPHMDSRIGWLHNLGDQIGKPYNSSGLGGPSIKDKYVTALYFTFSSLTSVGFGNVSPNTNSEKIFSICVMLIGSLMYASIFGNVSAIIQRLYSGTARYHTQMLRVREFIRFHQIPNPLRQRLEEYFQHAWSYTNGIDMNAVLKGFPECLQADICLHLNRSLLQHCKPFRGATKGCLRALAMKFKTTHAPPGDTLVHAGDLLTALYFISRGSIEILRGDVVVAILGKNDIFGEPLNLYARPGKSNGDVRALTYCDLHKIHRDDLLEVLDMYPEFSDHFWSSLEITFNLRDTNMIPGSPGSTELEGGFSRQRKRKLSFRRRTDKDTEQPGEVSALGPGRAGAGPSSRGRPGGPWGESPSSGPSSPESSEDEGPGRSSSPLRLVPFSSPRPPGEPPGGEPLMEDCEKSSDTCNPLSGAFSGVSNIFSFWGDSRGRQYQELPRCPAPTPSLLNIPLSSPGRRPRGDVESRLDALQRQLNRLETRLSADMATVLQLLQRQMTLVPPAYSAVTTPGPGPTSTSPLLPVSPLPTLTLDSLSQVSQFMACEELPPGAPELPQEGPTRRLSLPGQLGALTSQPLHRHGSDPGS

SMILES | hERG current change (%, negative = inhibition) at 10uM
Cl.Clc1c(OCCCn2ccnc2)ccc2ccccc12 | -31.9%
CCCCOC(=O)Cn1c(=O)n(CC(=O)OCCCC)c2cc(C)ccc21 | -69.4%
CCC(C(=O)c1ccc(O)cc1)c1ccccc1 (centres unmarked) | -5.56%
Cc1nn(-c2ccccc2)c(C)c1NC(=O)COc1ccc(C#N)cc1 | -36.9%
N=c1c(C(=O)NCc2ccc3c(c2)OCO3)cc2c(=O)n3ccccc3nc2n1CC1CCCO1 (centres unmarked) | -79.5%
O=C(O)CCc1nc2cc(Cl)ccc2n(Cc2ccccc2)c1=O | 22.2%
CCOc1ccc(CNC(=O)C(C)n2nc(C)c3c(C)n(-c4ccccc4)nc3c2=O)cc1 (centres unmarked) | -16.1%
Cc1ccc(Nc2cc(C)c3c(O)cccc3n2)cc1C.Cl | 19%
Clc1ccc(/C=N/N2CCCCC2)cc1 | 7.36%
CCOc1ccc(N(CC)C(=O)CCS(=O)(=O)c2cccc3nonc23)cc1 | -4.92%
CCOCCCNC(=O)C1CCN(Cc2cccc(OCc3ccccc3)c2)CC1.O=C(O)C(=O)O | -14.1%
COc1cccc(CN2CCN(S(=O)(=O)c3ccccc3)CC2)c1OC | -4.11%
CC1Cc2nc(SCC(=O)N3CCCC3)n(C)c(=O)c2S1 (centres unmarked) | -7.79%
O=C(NCCN1C(=O)S/C(=C\c2ccc(OC(F)F)cc2)C1=O)c1cnccn1 | -57.1%
COc1ccc(-c2cc(N3CCCC3)n3ncnc3n2)cc1 | -64.5%
C=CCn1c(SCc2cccnc2)nnc1-c1ccncc1 | -1.49%
C/C(Cn1nnc2ccccc21)=N/OC(=O)c1c(F)cccc1F | 12.5%
COc1ccc(CN2CCCC(C(=O)c3ccc(Cl)cc3)C2)cc1Cn1cncn1 (centres unmarked) | -78%
CN1/C(=C/c2cccc[n+]2C)Sc2ccccc21.[I-] | -22.7%
CCc1ccc(CNC(=O)C2Cc3cc(S(=O)(=O)N4CCCC4)ccc3N2C(C)=O)cc1 (centres unmarked) | -25.9%
COC(=O)c1ccc(C(=O)OC)c(NC(=O)/C=C/C(=O)O)c1 | 5.06%
CCCCN(C1CCS(=O)(=O)C1)S(=O)(=O)c1cccs1 (centres unmarked) | -7.11%
O=C1C2CCCN2C(=O)N1CCCCN1CCN(c2cccc(Cl)c2)CC1 (centres unmarked) | -65.6%
CCCCc1ccc(NC(=O)CSc2nnc(C)c(=O)n2N)cc1 | -23.9%
COc1ccc2oc(C(=O)OCc3nnc(-c4ccccc4)o3)c(C)c2c1 | 19.8%

SMILES | hERG current change (%, negative = inhibition) at 10uM
CCOC(=O)C(Cc1ccccc1)(NC(C)=O)C(=O)OCC | 7.61%
O=C(NC1CCCc2ccccc21)c1ccc([N+](=O)[O-])cc1 (centres unmarked) | -53.4%
CN(c1ccc(OCC(=O)N2CCN(c3ccc(F)cc3)CC2)cc1)S(=O)(=O)c1cccs1 | -58.7%
CCOC(=O)c1nsnc1NCCSC(=N)N.I | 3.69%
COCCn1c(C)cc(C(=O)COC(=O)c2ccc(-n3nc(C)cc3C)cc2)c1C | 2.16%
CC(=O)N1CC(C)Sc2ccc(S(=O)(=O)NCc3ccccc3Cl)cc21 (centres unmarked) | -8.78%
Cc1cc(OCC(=O)NCCCn2ccnc2)c2c(C)c(C)c(=O)oc2c1 | -63.6%
C=CCn1c(SCC(=O)NC2CCCC2)nc2sc(C)cc2c1=O | -5.84%
COC(=O)c1nc2n(n1)C(c1ccc([N+](=O)[O-])cc1)C(C(=O)Nc1ccc(Cl)cc1)=C(C)N2 (centres unmarked) | 13.5%
O=c1[nH]c(=S)n(C2CC2)c(O)c1C=NCC1CCCO1 (centres unmarked) | -6.97%
CCOC(=O)N1CCC(N2Cc3cccc(C(=O)NCc4ccccc4OC)c3C2=O)CC1 | -71.2%
Cc1noc(C)c1C(=O)OCC(=O)N1CCN(S(=O)(=O)c2ccc3ccccc3c2)CC1 | -0.697%
CCOC(=O)c1c(C)[nH]c(C)c1C(=O)COC(=O)c1cccc(S(=O)(=O)NC)c1 | -7.56%
Cc1ccc(OCCCC(=O)NCc2ccco2)c(C)c1 | 0.0372%
Cc1cc(C)cc(NC(=S)N2CCN(c3ccc(F)cc3)CC2)c1 | -8.95%
CNC(=O)c1cc2cc(OC)ccc2oc1=N | 10.4%
O=C(NC(=S)Nc1ccccc1C(=O)O)c1cncc(Br)c1 | 23%
Cc1nn(CC(=O)NCCCN2CCN(Cc3ccccc3)CC2)c(=O)c2cc(-c3ccccc3)nn12 | -70.1%
CCCCn1c(SCc2nc3ccccc3s2)nc2cc(S(N)(=O)=O)ccc21 | -37.5%
Cc1cccc(CSCCNC(=O)CN(c2cc(C)cc(C)c2)S(C)(=O)=O)c1 | -23.9%
COc1ccc(O)c(C=Nc2cc(NC(C)=O)c(Cl)cc2Cl)c1 | 2.95%
Cc1cc(C)c(CN2CCC(CO)(CCOc3ccccc3)CC2)cc1C | -65.2%
CCOc1ccc(N2C(=O)C3C(c4ccc(O)cc4)NC(CCSC)(C(=O)OC)C3C2=O)cc1 (centres unmarked) | -12.3%
Cc1ccc(C2=C(CC(=O)O)C(=O)CC2)cc1 | 12.1%
CC(=O)c1cccc(CN2CCC(CO)(CCOc3ccccc3)CC2)c1 | -41.5%

SMILES | hERG current change (%, negative = inhibition) at 10uM
Clc1cccc(CSc2nnc(-c3cccnc3)n2Cc2ccco2)c1 | -74.3%
CCCCCN(C(=O)COC(=O)COc1c(C)cc(C)cc1C)c1c(N)n(CCCC)c(=O)[nH]c1=O | -14.4%
COc1cccc(C2c3c(oc4ccc(F)cc4c3=O)C(=O)N2CCN2CCOCC2)c1OC (centres unmarked) | 4.45%
CCOc1ccc(NC(=O)C(C)Sc2nccn2C)cc1 (centres unmarked) | 6.78%
CC(C)CCNC(=O)C(c1ccco1)N(CCCO)C(=O)Cn1nnc(-c2ccc(F)cc2)n1 (centres unmarked) | -20.2%
O=C(c1cccc(S(=O)(=O)N2CCOCC2)c1)N(CCc1ccccc1)Cc1ccccc1 | -55.4%
CC(NS(=O)(=O)c1ccc(OCC(=O)Nc2cccc([N+](=O)[O-])c2)cc1)c1ccccc1 (centres unmarked) | 3.21%
Nc1cc(-c2ccccc2)ccc1O | 22.5%
Cc1cccc(N2CCN(C(=O)Cn3nc(Cc4ccncc4)c4ccccc4c3=O)CC2)c1C | -61.3%
COc1ccccc1NC(=O)CSc1nc2nccnc2c(=O)n1Cc1cccs1 | -69.9%
O=[N+]([O-])c1ccc(N2CCN(c3ccccc3)CC2)cc1 | 4.77%
Cc1ccc(NC(=O)CNC(=O)c2ccco2)nc1 | 17.3%
CC(C)N1CCN(CCCc2ccccc2)CC1CCO (centres unmarked) | -4.39%
Cc1cccc(NC(=O)C(C)n2cc([N+](=O)[O-])cn2)n1 (centres unmarked) | -7.48%
COc1cccc(CN2CCN(c3ncccn3)CC2)c1OC | -3.3%
N/C(=N\OC(=O)c1ccccc1)c1ccn[nH]1 | -1.07%
CCOC(=O)C1CCN(C(=O)C2CCC(=O)N(CC3CCCCC3)C2)CC1 (centres unmarked) | 0.313%
CCN(CC)c1ccc(NC(=O)COC(=O)COc2ccccc2[N+](=O)[O-])cc1 | 3.42%
CSc1nnc(-c2sc3cc(Cl)ccc3c2Cl)n1C | 0.137%
CCOC(=O)c1cc(-c2ccccc2C)nn1CC1CC(c2ccc(OC)cc2)=NO1 (centres unmarked) | 3.54%
Cc1cc(=O)oc2c3c(cc(OCC(=O)NCc4ccncc4)c12)OC(C)(C)CC3 | -27.7%
O=C(COC(=O)c1cc([N+](=O)[O-])ccc1NCCO)Nc1ccc2c(c1)OCO2 | 5.75%
COc1ccc(-c2csc(N(CCCN(C)C)C(=O)c3ccc(F)cc3)n2)cc1.Cl | -58.1%
Cc1ccc(C(=O)CCC(=O)Nc2cccc(C)c2)cc1 | 15.3%
COc1ccccc1N1CCN(c2nc3ccccc3nc2C(C#N)C(=O)OC(C)C)CC1 (centres unmarked) | -12%

SMILES | hERG current change (%, negative = inhibition) at 10uM
O=C(NCCN1C(=O)S/C(=C\c2cccnc2)C1=O)c1cccc(OC(F)F)c1 | -48.7%
O=C1N(Cc2cccnc2)C[C@@H]2C[C@@H](c3cccc(C(F)(F)F)c3)N3CCC[C@@]123 | -10.3%
Cc1cc(NCCc2ccccc2F)n2ncnc2n1 | -1.21%
CCOC(=O)N1CCC(N2Cc3cccc(C(=O)NCc4ccc(C)cc4)c3C2=O)CC1 | -42.6%
COc1ccccc1Nc1nc(N)nc(CN2CCN(Cc3ccc4c(c3)OCO4)CC2)n1 | -78.1%
COc1ccccc1C(=O)NC(=O)CSc1nc2nc(C)cc(C)n2n1 | 0.704%
COc1ccccc1NC(=O)CSc1ccc2nnc(-c3ccccn3)n2n1 | 0.136%
CCOc1ccc(C(=S)N2CCCC2)cc1 | -7.78%
COc1cc(OC)cc(C(=O)Nc2ccc3c(c2)CCCN3C(=O)c2cccs2)c1 | -2.41%
O=C1CC(N2CCN(c3ccc(F)cc3)CC2)C(=O)N1Cc1ccccc1 (centres unmarked) | -17.6%
CN1CC(C(=O)c2ccc(Cl)cc2)C(c2ccccc2F)C1 (centres unmarked) | -46.5%
CCOc1ccc(CN2CCN(CCCc3ccccc3)C(CCO)C2)cc1 (centres unmarked) | -75.5%
Cc1ccc(NC(=O)Cn2c(=O)n(CCC(=O)NC3CCN(Cc4ccccc4)CC3)c(=O)c3ccccc32)cc1 | -1.53%
COc1cccc(-c2nnc(SCC3CNC(=O)O3)n2-c2ccc(Cl)cc2)c1 (centres unmarked) | 8.33%
O=C(Nc1ccc(F)c(F)c1)c1ccc(-n2cncn2)c([N+](=O)[O-])c1 | -35.7%
O=C(Nc1ccc2c(c1)OCO2)c1cccc2c1C(=O)N(Cc1cccnc1)C2 | -47%
CC(=O)c1c(C)[nH]c(C(=O)OCC(=O)N2CC(C)OC(C)C2)c1C (centres unmarked) | 20.7%
CN(C)CCn1c(C(=O)O)cc2ccccc21.Cl | 14.6%
COc1ccc(Nc2cnn(-c3nc4ccccc4s3)c(=O)c2Cl)cc1 | -3.58%
CCOC(=O)c1ccc2ncc(C(=O)OCC)c(NCCN(C)C)c2c1 | -69.5%
COc1ccc(/C=C/C(=O)OCC(=O)NCc2ccco2)cc1OC | -72%
C/C=C/c1ccc(OCC(=O)O)c(OC)c1 | 12.4%
O=C(CSc1ncccc1-c1nc2ccccc2[nH]1)N1CCCCC1 | -16.3%
